Records with an inconclusive call do not appear. The source made the active and inactive calls. Calls follow the shape of the dose curve; as a rule, active = well fitted curve in the direction sought with a large enough effect; inconclusive = small, poorly fitted or top-dose-only effect, or another doubt; inactive = no such curve, though single readings can be large; an effect the other way counts as inactive or inconclusive.
What was measured:
[1] = NS1 protein of Zika virus - qHTS assay to identify small molecule inhibitors in human HEK 293 cells (AID 1347053);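 also: series mostly up to about 46 µM; plate controls were infected untreated cells for no effect and uninfected cells for full effect; nearly all actives have a fitted effect of over 55% in size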
How it was run: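 TR-FRET signal from two anti-ZIKV NS1 antibodies quantified NS1 in HEK 293 cells 24 h after MR766 infection at MOI = 0.5; compounds were added 1 h before virus. Uninfected cells and infected cells defined the NS1 normalization range.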

[2] = qHTS of pediatric cancer cell lines to identify multiple opportunities for drug repurposing: Primary screen for DAOY cells (AID 1347090);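 also: series mostly up to about 46 µM; plate controls were DMSO for no effect and bortezomib for full effect; nearly all actives have a fitted effect of over 55% in size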
How it was run: (§1)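 Eight- or eleven-point concentration series, 48 h treatment at 37 degrees C in growth media; readout CellTiter-Glo luminescence. Potency and efficacy were taken from the concentration-response curves.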

[3] = qHTS of pediatric cancer cell lines to identify multiple opportunities for drug repurposing: Primary screen for A673 cells (AID 1347092); also: % is scaled to controls: 0 for no effect and ±100 for the full control effect; nearly all actives have a fitted effect of over 45% in size
How it was run: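 Cell viability of A673 measured by CellTiter-Glo ATP luminescence after 48 hours compound exposure. Dilution series spanned 0.78 nM to 46 µM (MIPE, 11-point) or 0.59 nM to 46 µM (NPC, 8-point); bortezomib 2.3 uM positive control.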

[4] = qHTS of pediatric cancer cell lines to identify multiple opportunities for drug repurposing: Primary screen for SK-N-MC cells (AID 1347093);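 also: series mostly up to about 46 µM; plate controls were DMSO neutral control for no effect and bortezomib for full effect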
How it was run: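 Metabolically active cells were quantified by ATP-dependent luminescence (CellTiter-Glo, 15 min at room temperature) following 48 h treatment. Cells had been plated at 500-1,000 per well and settled for 5 h beforehand.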

[5] = qHTS of pediatric cancer cell lines to identify multiple opportunities for drug repurposing: Primary screen for BT-37 cells (AID 1347094);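 also: series mostly up to about 57 µM; plate controls were DMSO for no effect and bortezomib for full effect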
How it was run: (§2)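 Following a 5-hour attachment period, cells at 500-1,000/well received compounds and were cultured for 48 hours. CellTiter-Glo was added and luminescence read to estimate viable, metabolically active cells.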

[6] = qHTS of pediatric cancer cell lines to identify multiple opportunities for drug repurposing: Primary screen for U-2 OS cells (AID 1347096);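 also: plate controls were DMSO wells for no effect and bortezomib positive control wells for full effect; nearly all actives have a fitted effect of over 50% in size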
How it was run: (§3)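 Cells (500-1,000/well) in growth media were settled 5 h at 37 degrees C, then given compounds for 48 h. Viability was read as CellTiter-Glo luminescence. Primary runs used MIPE at 11 points (0.78 nM-46 µM) and NPC at 8 points (0.59 nM-46 µM); follow-ups used 11 points.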

[7] = qHTS of pediatric cancer cell lines to identify multiple opportunities for drug repurposing: Primary screen for Saos-2 cells (AID 1347097); also: % is scaled to controls: 0 for no effect and ±100 for the full control effect; nearly all actives have a fitted effect of over 40% in size
How it was run: as §2

[8] = qHTS of pediatric cancer cell lines to identify multiple opportunities for drug repurposing: Primary screen for SK-N-SH cells (AID 1347098);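 also: DMSO served as neutral control and bortezomib at 2.3 µM as positive control; % is scaled to controls: 0 for no effect and ±100 for the full control effect; nearly all actives have a fitted effect of over 65% in size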
How it was run: (§4)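 Cells (500-1,000/well) rested 5 h, then received compounds for 48 h; metabolically active cells were measured by CellTiter-Glo luminescence. Final concentrations spanned up to 46 µM (MIPE, 11-point) or 0.59 nM-46 µM (NPC, 8-point) in primary screens, 11-point in follow-ups.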

[9] = qHTS of pediatric cancer cell lines to identify multiple opportunities for drug repurposing: Primary screen for NB1643 cells (AID 1347099);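 also: plate controls were DMSO neutral control for no effect and bortezomib positive control for full effect; nearly all actives have a fitted effect of over 50% in size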
How it was run: as §2

[10] = qHTS of pediatric cancer cell lines to identify multiple opportunities for drug repurposing: Primary screen for LAN-5 cells (AID 1347100);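 also: plate controls were DMSO neutral control for no effect and bortezomib positive control for full effect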
How it was run: as §3

[11] = qHTS of pediatric cancer cell lines to identify multiple opportunities for drug repurposing: Primary screen for BT-12 cells (AID 1347101);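 also: plate controls were DMSO for no effect and bortezomib positive control for full effect; nearly all actives have a fitted effect of over 25% in size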
How it was run: as §4

[12] = qHTS of pediatric cancer cell lines to identify multiple opportunities for drug repurposing: Primary screen for Rh18 cells (AID 1347102); also: % is scaled to controls: 0 for no effect and ±100 for the full control effect; nearly all actives have a fitted effect of over 65% in size
How it was run: as §3

[13] = qHTS of pediatric cancer cell lines to identify multiple opportunities for drug repurposing: Primary screen for OHS-50 cells (AID 1347103);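 also: plate controls were DMSO neutral control for no effect and bortezomib positive control for full effect; nearly all actives have a fitted effect of over 40% in size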
How it was run: as §4

[14] = qHTS of pediatric cancer cell lines to identify multiple opportunities for drug repurposing: Primary screen for RD cells (AID 1347104);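 also: plate controls were DMSO for no effect and bortezomib for full effect; nearly all actives have a fitted effect of over 55% in size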
How it was run: as §2

[15] = qHTS of pediatric cancer cell lines to identify multiple opportunities for drug repurposing: Primary screen for MG 63 (6-TG R) cells (AID 1347105); also: % is scaled to controls: 0 for no effect and ±100 for the full control effect; nearly all actives have a fitted effect of over 50% in size
How it was run: as §2

[16] = qHTS of pediatric cancer cell lines to identify multiple opportunities for drug repurposing: Primary screen for Rh30 cells (AID 1347107); also: series mostly up to about 46 µM; % is scaled to controls: 0 for no effect and ±100 for the full control effect; nearly all actives have a fitted effect of over 75% in size
How it was run: as §3

[17] = qHTS of pediatric cancer cell lines to identify multiple opportunities for drug repurposing: Primary screen for SJ-GBM2 cells (AID 1347091);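 also: plate controls were DMSO neutral control for no effect and bortezomib for full effect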
How it was run: as §1

[18] = qHTS of pediatric cancer cell lines to identify multiple opportunities for drug repurposing: Primary screen for NB-EBc1 cells (AID 1347095);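 also: plate controls were DMSO neutral control for no effect and bortezomib for full effect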
How it was run: as §2

[19] = qHTS of pediatric cancer cell lines to identify multiple opportunities for drug repurposing: Primary screen for control Hh wild type fibroblast cells (AID 1347106);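 also: series mostly up to about 46 µM; % is scaled to controls: 0 for no effect and ±100 for the full control effect; a drop in luminescence marks cytotoxicity and a rise apparent proliferation; nearly all actives have a fitted effect of over 55% in size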
How it was run: as §3

NCC1CCC(C(=O)Oc2ccc(CCC(=O)O)cc2)CC1 (stereo unspecified)
inactive: outcome [1] | outcome [2] | outcome [3] | Potency [4] | outcome [5] | outcome [6] | outcome [7] | outcome [8] | Potency [9] | outcome [10] | outcome [11] | outcome [12] | outcome [13] | outcome [14] | outcome [15] | outcome [16]

CC(C(=O)O)c1ccc2c(c1)Cc1cccnc1O2 (stereo unspecified)
inactive: outcome [1] | outcome [2] | outcome [17] | outcome [3] | Potency [4] | outcome [5] | outcome [18] | outcome [6] | outcome [8] | Potency [9] | outcome [10] | outcome [11] | outcome [12] | outcome [14] | outcome [15] | outcome [19] | outcome [16]

CC(C)CCCC(C)CCCC(C)CCCCC(C)CCCC(C)CCCC(C)C (stereo unspecified)
inactive: outcome [1] | outcome [2] | outcome [17] | outcome [3] | Potency [4] | outcome [5] | outcome [18] | outcome [6] | outcome [7] | outcome [8] | outcome [10] | outcome [11] | outcome [12] | outcome [13] | outcome [14] | outcome [15] | outcome [19] | outcome [16]

Cc1cccc(C(=O)O)c1O
inactive: outcome [1] | outcome [2] | outcome [17] | outcome [3] | Potency [4] | outcome [5] | outcome [18] | outcome [6] | outcome [8] | Potency [9] | outcome [10] | outcome [11] | outcome [12] | outcome [14] | outcome [15] | outcome [19] | outcome [16]

Cc1[nH]c(C)c(Cl)c(=O)c1Cl
inactive: outcome [1] | outcome [2] | outcome [17] | outcome [3] | Potency [4] | outcome [5] | outcome [18] | outcome [6] | outcome [7] | outcome [8] | Potency [9] | outcome [10] | outcome [11] | outcome [12] | outcome [13] | outcome [14] | outcome [19] | outcome [16]

O=C(NCC(O)CO)c1c(I)c(C(=O)NCC(O)CO)c(I)c(N(CCO)C(=O)CO)c1I (stereo unspecified)
inactive: outcome [1] | outcome [2] | outcome [17] | outcome [3] | Potency [4] | outcome [5] | outcome [18] | outcome [6] | outcome [8] | Potency [9] | outcome [10] | outcome [11] | outcome [12] | outcome [13] | outcome [14] | outcome [15] | outcome [19] | outcome [16]

CCCNC(C)(C)COC(=O)c1ccccc1
inactive: outcome [1] | outcome [2] | outcome [17] | outcome [3] | outcome [5] | outcome [18] | outcome [7] | outcome [8] | Potency [9] | outcome [10] | outcome [11] | outcome [12] | outcome [13] | outcome [14] | outcome [15] | outcome [19] | outcome [16]

O=C(O)c1ccccc1C(=O)Nc1ccc(S(=O)(=O)Nc2nccs2)cc1
inactive: outcome [1] | outcome [2] | outcome [17] | outcome [5] | outcome [18] | outcome [6] | outcome [7] | outcome [8] | Potency [9] | outcome [10] | outcome [11] | outcome [12] | outcome [14] | outcome [15] | outcome [16]

CCCCCCCCCCOc1cc2c(=O)c(C(=O)OCC)c[nH]c2cc1OCC
inactive: activity change, negative = inhibition [1] -16.6% [at 4.81 µM] | activity change, negative = cytotoxic [2] -4.32% [at 4.84 µM] | activity change, negative = cytotoxic [17] 5.74% [at 4.84 µM] | activity change, negative = cytotoxic [4] -8.08% [at 4.84 µM] | activity change, negative = cytotoxic [5] 9.52% [at 6.03 µM] | activity change, negative = cytotoxic [18] 9.4% [at 4.84 µM] | activity change, negative = cytotoxic [6] 0.999% [at 4.84 µM] | activity change, negative = cytotoxic [8] 2.61% [at 6 µM] | activity change, negative = cytotoxic [9] 5.42% [at 4.84 µM] | activity change, negative = cytotoxic [10] 22.4% [at 4.84 µM] | activity change, negative = cytotoxic [11] 6.24% [at 6.03 µM] | activity change, negative = cytotoxic [12] 5.32% [at 4.84 µM] | activity change, negative = cytotoxic [14] 5.98% [at 4.84 µM] | activity change, negative = cytotoxic [15] -13.3% [at 4.84 µM] | activity change, negative = cytotoxic [19] 1.24% [at 4.84 µM] | activity change, negative = cytotoxic [16] 19.2% [at 4.84 µM]

O=C(O)[C@@H]1[C@H]2C[C@H]3c4[nH]c5ccccc5c4CCN3C[C@@H]2CC[C@@H]1O
inactive: outcome [1] | outcome [2] | outcome [17] | Potency [4] | outcome [5] | outcome [6] | outcome [7] | outcome [8] | Potency [9] | outcome [11] | outcome [12] | outcome [13] | outcome [14] | outcome [15] | outcome [19] | outcome [16]

C/C(=C(\CCO)SS/C(CCO)=C(\C)N(C=O)Cc1cnc(C)nc1N)N(C=O)Cc1cnc(C)nc1N
inactive: outcome [1] | outcome [2] | outcome [17] | outcome [3] | Potency [4] | outcome [5] | outcome [18] | outcome [7] | outcome [8] | Potency [9] | outcome [10] | outcome [11] | outcome [12] | outcome [14] | outcome [19] | outcome [16]

CN(C/C=C/C#CC(C)(C)C)Cc1cccc2ccccc12
inactive: outcome [1] | outcome [17] | outcome [5] | outcome [6] | outcome [8] | Potency [9] | outcome [10] | outcome [11] | outcome [12] | outcome [14] | outcome [19] | outcome [16]

Reference: PubChem BioAssay (NCATS)
